We go through seven molecules from the supplement of paper PMC12669032.

What all share (assay): growth AUC relative to DMSO control (median of replicates) (fraction); higher = more growth (less inhibition), active = hit call of the paper
What all share (conditions): 20 µM; 24 h

For assay [1], the system named is Akkermansia muciniphila. Summed up:
(§1)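 For each compound at 20 µM (1% DMSO), gut bacterial monocultures seeded at OD600 0.05 grew anaerobically in mGAM at 37 °C in round-bottom 96-well plates. Hourly OD600 readings over 24 h gave growth curves whose minimum OD was set to 0. Area under these curves was normalised to the plate median of solvent-only wells, or to row and column medians on the industrial chemical plate. Values are medians of three biological replicates grown on separate days.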

Assay [2] concerns Bacteroides caccae. Summed up: as §1
Assay [3] concerns Bacteroides clarus. In a few lines: as §1
Assay [4] has as its system Bacteroides dorei. In a few lines: as §1
In assay [5] the test system is Bacteroides stercoris. In a few lines: as §1
The test system of assay [6] is Bacteroides thetaiotaomicron. In a few lines: as §1
For assay [7], the system named is Bacteroides uniformis. Summed up:
as §1

Assay [8] relates to Bifidobacterium longum subsp. longum. Summed up: as §1
Assay [9] has as its system Clostridium difficile. Summed up:
as §1

Assay [10] deals with Collinsella aerofaciens. Summed up:
as §1

Assay [11] has as its system Coprococcus comes. In a few lines:
as §1

Assay [12] relates to Escherichia coli ED1a. In a few lines:
as §1

The subject of assay [13] is Escherichia coli IAI1. In a few lines: as §1
The subject of assay [14] is Eubacterium rectale. Summed up: as §1
The test system of assay [15] is Fusobacterium nucleatum subsp. animalis. Summed up: as §1
Assay [16] deals with Lactobacillus gasseri. In a few lines: as §1
Assay [17] has as its system Lactobacillus paracasei. In a few lines:
as §1

The test system of assay [18] is Odoribacter splanchnicus. Summed up: as §1
Assay [19] has as its system Parabacteroides distasonis. In a few lines: as §1
The test system of assay [20] is Parabacteroides merdae. In a few lines: as §1

A number with no mark means an inactive call.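 Rule for the calls: active = AUC reduced over 20% with Padj below 0.05 in at least 2 of 3 replicates; inactive = otherwise.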

For the molecule `CCC(C)[C@H]1O[C@]2(C=C[C@@H]1C)C[C@@H]1C[C@@H](C/C=C(\C)[C@@H](O[C@H]3C[C@H](OC)[C@@H](O[C@H]4C[C@H](OC)[C@@H](O)[C@H](C)O4)[C@H](C)O3)[C@@H](C)/C=C/C=C3\CO[C@@H]4[C@H](O)C(C)=C[C@@H](C(=O)O1)[C@]34O)O2.CO[C@H]1C[C@H](O[C@H]2[C@H](C)O[C@@H](O[C@@H]3/C(C)=C/C[C@@H]4C[C@@H](C[C@]5(C=C[C@H](C)[C@@H](C(C)C)O5)O4)OC(=O)[C@@H]4C=C(C)[C@@H](O)[C@H]5OC/C(=C\C=C\[C@@H]3C)[C@]54O)C[C@@H]2OC)O[C@@H](C)[C@@H]1O` (stereo not given in full), the “growth AUC” value in assay [1] was 1.22; in assay [2], 0.965; in assay [3] it was 1.07; in [4], 0.965; in assay [5] it was 0.915; in [6], 1.01. The “growth AUC” value was 1.01 in [7]; 0.919 in [8]; 0.952 in [9]; 0.996 in [10]; 0.99 in [11]; 1.02 in assay [12]. The “growth AUC” value in [13] was 1.01; in assay [14] it was 1.01; in assay [15] it was 1.15; in [16], 0.808; in [17] it was 0.899; in assay [18] it was 1.07. For the same molecule, the “growth AUC” value in assay [19] was 0.536 (active); in assay [20], 1.05.

Consider `O=C(NC(=O)c1c(F)cccc1F)Nc1ccc(Oc2ccc(C(F)(F)F)cc2Cl)cc1F`, for which the “growth AUC” value in assay [1] is 1.02; in [2], 1.02; in assay [3], 0.984; in assay [4], 1.02; in assay [5], 1.02; in assay [6] it was 1. Also, the “growth AUC” value in [7] is 0.996; in assay [8], 1.05; in [9], 1.02; in assay [10], 1.08; in assay [11], 1; in assay [12], 1.03. Moreover, the “growth AUC” value was 1.03 in [13]; 0.994 in assay [14]; 0.951 in assay [15]; 1.21 in [16]; 0.974 in assay [17]; 0.978 in assay [18]. In addition, the entries for the “growth AUC” value in assay [19] and in [20] were 0.988 and 1, respectively.

For the molecule `O=[N+]([O-])/N=C1\NCCN1Cc1ccc(Cl)nc1`, the “growth AUC” value in [1] was 0.979; in assay [2], 1.01; in assay [3], 1.02; in assay [4], 1.03; in assay [5], 1.08; in [6] it was 0.984. Further, the “growth AUC” value is 1 in assay [7]; 0.963 in assay [8]; 0.99 in assay [9]; 0.98 in assay [10]; 0.975 in [11]; 1.02 in assay [12]. The “growth AUC” value in [13] is 1; in assay [14] it was 1.06; in assay [15] it was 1.06; in assay [16], 0.862; in assay [17] it was 0.951; in [18], 1.09. Moreover, the “growth AUC” value in assay [19] is 1.02; in assay [20] it was 1.07.

For `O=C(Cc1ccccc1)N/C(=N\OCC1CC1)c1c(C(F)(F)F)ccc(F)c1F`, the “growth AUC” value is 1.23 in assay [1]; 0.936 in assay [2]; 0.965 in assay [3]; 0.945 in assay [4]; 0.852 in [5]; 0.959 in assay [6]. The “growth AUC” value in [7] is 0.912; in assay [8], 0.975; in assay [9], 0.957; in assay [10] it was 0.915; in assay [11], 1.01; in assay [12], 0.983. Besides, the “growth AUC” value in [13] was 0.972; in assay [14] it was 1.03; in assay [15] it was 0.937; in [16], 0.842; in assay [17], 0.946; in [18] it was 0.911. Besides, the “growth AUC” value in assay [19] was 0.612 (active); in assay [20], 0.877.

Take `Clc1ccccc1-c1nnc(-c2ccccc2Cl)nn1`: the “growth AUC” value in [1] was 0.748; in assay [2] it was 0.892; in [3] it was 0.969; in assay [4], 0.974; in [5], 1.25; in assay [6], 0.999. Besides, the “growth AUC” value in assay [7] is 0.974; in assay [8], 0.825; in assay [9] it was 0.997; in assay [10] it was 0.942; in assay [11], 0.911; in assay [12] it was 0.99. The “growth AUC” value in [13] is 0.978; in assay [14] it was 0.997; in assay [15], 0.943; in assay [16] it was 0.964; in assay [17] it was 0.79; in [18] it was 0.887. Besides, the “growth AUC” value was 0.991 in assay [19] and 1.03 in assay [20].

Turning to `CC(C)(C)C(=O)C(Oc1ccc(Cl)cc1)n1cncn1` (stereo not given), the “growth AUC” value was 1.04 in [1]; 0.993 in assay [2]; 1 in [3]; 1.01 in assay [4]; 1.1 in assay [5]; 0.999 in assay [6]. Besides, the “growth AUC” value in assay [7] was 0.978; in assay [8], 1.02; in [9], 1.03; in assay [10], 1.01; in [11], 1.03; in [12], 1.02. Further, the “growth AUC” value in assay [13] is 1.02; in [14] it was 1.05; in assay [15], 0.974; in assay [16], 1.05; in assay [17] it was 1.02; in assay [18] it was 1.04. The “growth AUC” value in [19] is 1.03; in [20], 0.985.

In the case of `CC(C)(C)N(NC(=O)c1ccc(Cl)cc1)C(=O)c1ccccc1`, the “growth AUC” value was 0.852 in assay [1]; 0.973 in [2]; 0.986 in assay [3]; 0.983 in [4]; 1.02 in [5]; 0.939 in [6]. Moreover, the “growth AUC” value in assay [7] is 1.01; in [8], 1.04; in assay [9] it was 1.11; in assay [10], 1.02; in assay [11] it was 0.995; in [12] it was 1.01. In addition, the “growth AUC” value in assay [13] was 1.01; in [14], 1; in assay [15] it was 0.913; in assay [16], 1.09; in assay [17], 1.1; in [18], 0.988. The figures for the “growth AUC” value in assay [19] and in assay [20] were 0.96 and 0.97, respectively.
